ChEMBL document CHEMBL3988442, “University of Dundee, Small-Polar-MMV Screening Library” (2021)
For some of these results: Potency and affinity values are given separately.

Experiments:
Set-up in all cases: scale not given: direction of the effect not stated beside the values
[1] = target: Protein translocase subunit SecA (Escherichia coli (strain K12)) (UniProt P10408); test: Assay to Identify E. coli SecA ATPase Inhibitors; type: functional; settings: 30 µM
[2] = target: T1, Ubiquitin-activating enzyme e1, putative (Leishmania donovani (strain BPK282A1)) (UniProt E9BSI1); test: Leishmania donovani Ubiquitin Activating Enzyme (LdE1); type: functional; settings: 30 µM
T1 sequence (whole entry): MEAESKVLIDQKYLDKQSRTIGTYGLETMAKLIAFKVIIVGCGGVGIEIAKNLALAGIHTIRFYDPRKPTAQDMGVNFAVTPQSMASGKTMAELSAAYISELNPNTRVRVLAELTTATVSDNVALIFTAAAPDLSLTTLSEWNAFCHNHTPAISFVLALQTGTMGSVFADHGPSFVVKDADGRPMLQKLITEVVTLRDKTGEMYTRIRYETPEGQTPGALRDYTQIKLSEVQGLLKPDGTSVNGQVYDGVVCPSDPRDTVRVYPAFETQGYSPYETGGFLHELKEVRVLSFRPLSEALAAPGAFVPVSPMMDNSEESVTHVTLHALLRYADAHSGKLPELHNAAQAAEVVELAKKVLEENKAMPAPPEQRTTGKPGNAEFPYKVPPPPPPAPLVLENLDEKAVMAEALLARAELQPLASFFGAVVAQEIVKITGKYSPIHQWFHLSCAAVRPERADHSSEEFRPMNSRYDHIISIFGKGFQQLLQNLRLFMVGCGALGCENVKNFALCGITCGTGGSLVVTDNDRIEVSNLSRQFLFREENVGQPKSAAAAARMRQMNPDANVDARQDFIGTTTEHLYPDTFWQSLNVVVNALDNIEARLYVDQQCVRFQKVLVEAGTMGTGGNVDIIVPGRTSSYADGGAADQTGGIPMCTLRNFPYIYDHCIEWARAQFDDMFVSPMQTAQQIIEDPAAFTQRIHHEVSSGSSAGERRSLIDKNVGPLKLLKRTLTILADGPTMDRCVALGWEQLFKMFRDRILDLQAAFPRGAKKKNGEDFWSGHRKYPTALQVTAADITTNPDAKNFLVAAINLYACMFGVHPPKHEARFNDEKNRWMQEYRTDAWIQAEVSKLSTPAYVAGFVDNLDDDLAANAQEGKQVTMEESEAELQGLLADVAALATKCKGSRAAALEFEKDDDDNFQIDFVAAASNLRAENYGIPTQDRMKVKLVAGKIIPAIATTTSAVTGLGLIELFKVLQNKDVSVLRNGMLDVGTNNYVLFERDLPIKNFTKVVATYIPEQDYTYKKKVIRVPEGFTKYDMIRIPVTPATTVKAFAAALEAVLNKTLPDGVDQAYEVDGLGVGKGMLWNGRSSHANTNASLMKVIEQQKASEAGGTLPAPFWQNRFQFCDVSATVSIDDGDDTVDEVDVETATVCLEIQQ

[3] = target: AMP-activated protein kinase, AMPK (Homo sapiens) (UniProt P54646+O43741+P54619+Q9UGJ0+Q9Y478+Q13131+Q9UGI9); test: AMP-dependent Kinase enzyme assay. An in vitro enzyme assay that detects ADP turnover that is directly proportional to AMPK activity. This uses naive AMPK that is activated during the assay with MK-8722; type: functional; settings: 30 µM
[4] = target: Sialic acid-binding Ig-like lectin 9 (Homo sapiens) (UniProt Q9Y336); test: Hs-Siglec9 ALPHAscreen SOP 20170721; settings: 10 µM
Trypanosoma cruzi = test: Trypanosoma cruzi phosphomannomutase and mannose-1-phosphate guanylyltransferase assay; type: functional; settings: 10 µM
[5] = target: T2, Arginase-2, mitochondrial (Homo sapiens) (UniProt P78540); test: in vitro enzyme assay to detect the production of urea directly proportional to the activity of Arginase II; type: functional; settings: 33.3 µM; note: in the data most compounds retested in dose-response had high values
T2 sequence (whole entry): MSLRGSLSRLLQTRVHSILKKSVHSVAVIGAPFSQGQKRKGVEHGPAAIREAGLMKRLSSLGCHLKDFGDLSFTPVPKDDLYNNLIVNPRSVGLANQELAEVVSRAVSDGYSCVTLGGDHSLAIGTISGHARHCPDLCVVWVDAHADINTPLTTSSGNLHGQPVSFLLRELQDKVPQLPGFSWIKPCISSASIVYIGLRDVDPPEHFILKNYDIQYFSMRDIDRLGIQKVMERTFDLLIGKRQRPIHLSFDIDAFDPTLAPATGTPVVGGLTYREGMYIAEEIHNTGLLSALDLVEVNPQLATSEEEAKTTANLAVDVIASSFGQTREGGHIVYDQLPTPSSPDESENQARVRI

[6] = target: T3, Proteasome subunit beta (Trypanosoma cruzi) (UniProt O96673); test: Trypanosoma cruzi proteasome chymotrypsin-like activity (TcProtChymo) assay.; note: in the data most compounds retested in dose-response had high values; type: functional; settings: 9.37 µM
T3 sequence (whole entry): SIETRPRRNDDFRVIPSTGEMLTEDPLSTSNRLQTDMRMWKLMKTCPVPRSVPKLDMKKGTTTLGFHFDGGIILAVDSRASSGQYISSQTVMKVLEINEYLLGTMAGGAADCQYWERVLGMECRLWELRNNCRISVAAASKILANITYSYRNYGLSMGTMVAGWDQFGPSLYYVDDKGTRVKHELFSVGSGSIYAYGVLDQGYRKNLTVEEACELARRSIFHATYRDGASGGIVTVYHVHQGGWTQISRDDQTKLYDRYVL

Homo sapiens = species: Homo sapiens; test: To identify inhibition of the IFN signalling (Jak-Stat) pathway via expression of an eGFP reporter gene under the control of an IFN-stimulated response element (ISRE) containing MxA promoter.; type: functional; settings: 30 µM
[7] = target: T4, Tyrosyl-tRNA synthetase, putative (Trypanosoma cruzi (strain CL Brener)) (UniProt Q4DSP6); test: Trypanosoma cruzi tyrosyl tRNA synthetase (TcYRS) _High Tyrosine SOP; type: functional; settings: 30 µM; note: in the data most compounds retested in dose-response had high values
T4 sequence (whole entry): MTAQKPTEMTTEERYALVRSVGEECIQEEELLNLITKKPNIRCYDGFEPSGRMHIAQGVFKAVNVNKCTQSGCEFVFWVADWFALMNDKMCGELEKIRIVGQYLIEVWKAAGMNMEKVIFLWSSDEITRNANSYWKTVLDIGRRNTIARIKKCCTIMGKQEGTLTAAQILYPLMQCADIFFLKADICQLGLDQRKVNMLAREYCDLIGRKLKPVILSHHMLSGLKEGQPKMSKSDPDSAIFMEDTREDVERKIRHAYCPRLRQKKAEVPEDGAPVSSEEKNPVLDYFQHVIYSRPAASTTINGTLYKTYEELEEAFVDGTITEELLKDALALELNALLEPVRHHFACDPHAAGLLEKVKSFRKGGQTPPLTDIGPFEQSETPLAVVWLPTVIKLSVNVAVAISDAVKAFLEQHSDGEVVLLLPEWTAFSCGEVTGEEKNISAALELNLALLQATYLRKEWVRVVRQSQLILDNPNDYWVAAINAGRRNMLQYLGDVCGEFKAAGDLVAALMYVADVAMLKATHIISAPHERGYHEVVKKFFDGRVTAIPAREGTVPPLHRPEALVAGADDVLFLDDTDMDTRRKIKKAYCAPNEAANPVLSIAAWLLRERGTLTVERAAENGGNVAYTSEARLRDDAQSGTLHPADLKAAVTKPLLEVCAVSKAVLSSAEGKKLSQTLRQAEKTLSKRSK

[8] = target: T4, Tyrosyl-tRNA synthetase, putative (Trypanosoma cruzi (strain CL Brener)); test: Trypanosoma cruzi tyrosyl tRNA synthetase (TcYRS) SOP; type: functional; settings: 30 µM
[9] = target: Chromo domain-containing protein 1 (Saccharomyces cerevisiae (strain ATCC 204508 / S288c) (Baker's yeast)) (UniProt P32657); test: ScCHD-1 Enzyme Inhibition Assay; type: functional; settings: 30 µM; note: in the data most compounds retested in dose-response had high values
Chain of Chromo domain-containing protein 1 (Saccharomyces cerevisiae (strain ATCC 204508 / S288c) (Baker's yeast)) (P32657 whole entry, the tested form may be a part): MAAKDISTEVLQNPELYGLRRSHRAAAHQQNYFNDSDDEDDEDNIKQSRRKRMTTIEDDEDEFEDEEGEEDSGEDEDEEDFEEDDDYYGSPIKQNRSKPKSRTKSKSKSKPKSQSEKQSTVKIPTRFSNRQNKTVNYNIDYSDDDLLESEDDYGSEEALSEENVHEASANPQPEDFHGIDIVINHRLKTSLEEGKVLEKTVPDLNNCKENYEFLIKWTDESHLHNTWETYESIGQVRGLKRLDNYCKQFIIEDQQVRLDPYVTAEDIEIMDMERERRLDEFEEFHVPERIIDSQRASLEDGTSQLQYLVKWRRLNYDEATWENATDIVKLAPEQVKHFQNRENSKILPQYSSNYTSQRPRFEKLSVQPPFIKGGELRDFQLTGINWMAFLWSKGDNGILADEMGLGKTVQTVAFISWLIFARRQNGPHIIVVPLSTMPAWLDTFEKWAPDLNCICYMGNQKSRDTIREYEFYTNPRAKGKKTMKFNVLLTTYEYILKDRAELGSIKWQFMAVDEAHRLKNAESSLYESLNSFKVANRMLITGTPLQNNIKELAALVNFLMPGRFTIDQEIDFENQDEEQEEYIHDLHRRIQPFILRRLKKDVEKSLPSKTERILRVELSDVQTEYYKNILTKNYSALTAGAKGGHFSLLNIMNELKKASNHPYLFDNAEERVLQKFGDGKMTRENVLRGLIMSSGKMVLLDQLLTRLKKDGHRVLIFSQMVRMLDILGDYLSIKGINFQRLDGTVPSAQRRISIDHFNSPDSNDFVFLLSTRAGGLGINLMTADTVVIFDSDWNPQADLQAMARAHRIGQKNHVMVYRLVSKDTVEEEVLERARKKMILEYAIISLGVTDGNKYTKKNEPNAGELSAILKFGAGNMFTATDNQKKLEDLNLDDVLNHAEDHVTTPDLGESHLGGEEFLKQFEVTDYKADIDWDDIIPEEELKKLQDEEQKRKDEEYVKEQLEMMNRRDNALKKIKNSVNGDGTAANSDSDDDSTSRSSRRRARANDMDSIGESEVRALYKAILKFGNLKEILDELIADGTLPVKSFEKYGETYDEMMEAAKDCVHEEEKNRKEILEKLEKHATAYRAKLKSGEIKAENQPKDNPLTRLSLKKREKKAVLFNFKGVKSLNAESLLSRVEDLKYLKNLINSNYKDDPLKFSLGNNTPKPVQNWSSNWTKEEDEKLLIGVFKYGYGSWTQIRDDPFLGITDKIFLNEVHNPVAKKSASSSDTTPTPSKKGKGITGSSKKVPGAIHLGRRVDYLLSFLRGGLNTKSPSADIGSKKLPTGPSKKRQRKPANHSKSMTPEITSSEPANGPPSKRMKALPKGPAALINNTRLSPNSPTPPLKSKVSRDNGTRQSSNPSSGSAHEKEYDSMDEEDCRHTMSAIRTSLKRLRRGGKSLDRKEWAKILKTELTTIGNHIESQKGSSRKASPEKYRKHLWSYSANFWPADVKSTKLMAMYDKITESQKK

Chain of Sialic acid-binding Ig-like lectin 9 (Homo sapiens) (Q9Y336 whole entry): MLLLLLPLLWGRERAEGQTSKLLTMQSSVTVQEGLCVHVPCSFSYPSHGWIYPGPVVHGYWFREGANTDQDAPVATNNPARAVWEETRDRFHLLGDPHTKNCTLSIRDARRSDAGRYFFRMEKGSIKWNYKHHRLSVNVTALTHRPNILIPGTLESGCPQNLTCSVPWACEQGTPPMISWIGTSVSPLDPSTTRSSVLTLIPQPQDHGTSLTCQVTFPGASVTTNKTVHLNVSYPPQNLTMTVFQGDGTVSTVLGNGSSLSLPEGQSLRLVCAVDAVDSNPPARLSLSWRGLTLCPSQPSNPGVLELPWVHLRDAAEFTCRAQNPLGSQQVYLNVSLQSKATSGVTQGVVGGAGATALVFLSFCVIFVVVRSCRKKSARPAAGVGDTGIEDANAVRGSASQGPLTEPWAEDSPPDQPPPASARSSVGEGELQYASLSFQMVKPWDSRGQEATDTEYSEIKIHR
Chain of Protein translocase subunit SecA (Escherichia coli (strain K12)) (P10408 whole entry): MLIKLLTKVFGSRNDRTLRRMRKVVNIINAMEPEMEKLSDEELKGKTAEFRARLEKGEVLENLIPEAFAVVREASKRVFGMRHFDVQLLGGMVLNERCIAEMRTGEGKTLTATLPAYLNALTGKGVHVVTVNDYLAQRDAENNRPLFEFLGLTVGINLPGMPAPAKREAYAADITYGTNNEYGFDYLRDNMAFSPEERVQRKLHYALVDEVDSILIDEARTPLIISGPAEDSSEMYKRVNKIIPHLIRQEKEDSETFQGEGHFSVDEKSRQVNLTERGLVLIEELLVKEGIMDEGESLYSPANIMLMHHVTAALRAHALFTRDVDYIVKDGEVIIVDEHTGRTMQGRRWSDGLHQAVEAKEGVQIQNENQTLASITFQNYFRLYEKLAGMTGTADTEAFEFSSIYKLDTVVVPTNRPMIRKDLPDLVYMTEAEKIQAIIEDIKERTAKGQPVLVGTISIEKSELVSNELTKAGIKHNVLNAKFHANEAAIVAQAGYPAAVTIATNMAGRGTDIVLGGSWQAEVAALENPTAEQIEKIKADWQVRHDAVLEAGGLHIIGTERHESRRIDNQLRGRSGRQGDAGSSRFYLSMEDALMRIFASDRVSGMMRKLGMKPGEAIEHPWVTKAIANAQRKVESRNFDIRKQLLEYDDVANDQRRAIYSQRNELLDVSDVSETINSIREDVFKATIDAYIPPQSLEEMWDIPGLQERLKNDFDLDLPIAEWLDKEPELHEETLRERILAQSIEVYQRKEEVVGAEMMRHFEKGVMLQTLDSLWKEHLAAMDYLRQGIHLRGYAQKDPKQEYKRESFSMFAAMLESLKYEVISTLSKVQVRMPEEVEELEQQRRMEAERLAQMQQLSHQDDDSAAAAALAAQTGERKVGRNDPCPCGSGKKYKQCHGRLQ

Structure (SMILES)	Percent Effect [1] [%]	Percent Effect [2] [%]	Percent Effect [3] [%]	Percent Effect [4] [%]	Percent Effect (Trypanosoma cruzi) [%]	Percent Effect [5] [%]	Percent Effect [6] [%]	Percent Effect (Homo sapiens) [%]	Percent Effect [7] [%]	Percent Effect [8] [%]	Percent Effect [9] [%]
O=C(CCC1CCCO1)NS(=O)(=O)c1ccc(Cl)cc1 (configuration not stated)	-3.22	18.9	-10.2	0.394	-4.81	-2	17.5	16.7	8.37	18.5	-1.63
COCC(=O)N1CCCn2c(CN3CCCCC3)nnc2C1	-0.412	11	1.87	4.92	-5.95	-2.4	22.7	24	7.29	11.1	-5.31
O=C1OCCN1CCOc1nc(-c2ccccc2Cl)no1	-6.78	16.4	-3.77	15.8	4.7	8.64	12.1	7.15	5.38	12.5	-6.2
COc1ccc(C(CNC(=O)Nc2cn[nH]c2)N2CCOCC2)cc1 (configuration not stated)	-3.98	7.79	3.92	0.747	4.8	1.05	15	-2.67	10.5	25.9	-20.4
Cc1cc(C)n(CC(C)CNC(=O)[C@@H](C)NC(=O)OC(C)(C)C)n1 (some centres not stated)	-2.44	7.89	3.79	1.85	0.487	-5.92	17.7	-12.5	4.25	13	-2.31
O=C(c1cc[nH]n1)N1CCCC1C1CCN(Cc2ccccc2)CC1 (configuration not stated)	-0.52	-7.89	10.9	1.13	-7.11	1.18	16.6	-0.106	4.25	7.79	-1.17
N#Cc1ccc(C(=O)N2CC[C@H]3[C@@H]2CCC(=O)N3c2ccccc2)cc1	1.09	0	6.69	-7.59	-7.68	4.89	6.08	0.115	4.25	11.5	-4.7
O=C(Cc1ccc(-n2cccn2)cc1)N1CCCC(n2cccn2)C1 (configuration not stated)	-9.35	10.4	-6.09	-18.3	11.5	-1.9	13.8	-3.32	6.67	11.8	-20
CC(C)n1ncc2c1NC(=O)CC21C(=O)Nc2c(Cl)cc(Cl)cc21 (configuration not stated)	-1.94	6.67	3.17	6.18	-0.197	-9.33	1.29	13.3	2.12	10.3	-4.48
CC(C)c1ncc2c(n1)CN(Cc1nc(-c3cccs3)no1)CC2	-1.45	-10.8	-21.1	-6.68	-3.99	2.4	2.33	19.6	13.9	13.4	8.9
CC(C)c1nc2n(n1)CC(NCc1nc(-c3cccnc3)no1)CC2 (configuration not stated)	-3.79	2.6	-1.93	-12.6	5.78	-2.74	11.1	-3.81	3.81	11.8	-23.3
COC(=O)C(c1cc(F)ccc1F)N(C)C(=O)c1csnn1 (configuration not stated)	1.09	16.5	3.37	-5.43	-5.64	-1.5	14.4	21.4	6.25	12.7	-27.1
CC(C)(C)N1CC(C(=O)N2CCN(CCc3ccccc3)CC2)CC1=O (configuration not stated)	-1.55	5.33	-2.2	1.39	-3.6	1.56	17.1	32.1	4.92	11.1	-6.21
Cc1cc(=O)n(CC(=O)NCCC(C)C)c(-c2cccc(Cl)c2)n1	-6.74	2.6	3.52	10.7	2.85	-9.65	6.49	2.45	6.45	13.6	5.24
Cc1ccc(-n2nnc(CC(=O)N3CCOCC3)c2C)cc1	-3.24	18.2	-1.18	11.4	5.61	-12.4	13	6.11	6.45	18.5	-6.8
CCn1cnnc1C1CCN(C(=O)c2ccccc2OC)CC1	-2.76	7.79	12.8	2.75	-4.68	-2.13	6.42	25.9	4.85	7.32	-3.6
CCCn1nc2c(cc1=O)CN(Cc1nc(CCOC)no1)CC2	-1.92	0	-119	-3.46	-0.781	0.417	10.6	-1.9	-7.92	-6.1	-7.2
